# High-throughput results from PubChem.
# KDM4E inh = blocks human JMJD2E demethylase activity; AID 2147; 230,000 compounds, 1.6% hits; JMJD2E catalytic domain, FDH-coupled NADH fluorescence (FDH is formaldehyde dehydrogenase); Potency, µM (doses to about 57.1 µM), without a hit: top-dose activity change, negative = inhibition, actives largely listed as inhibitors;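 note: 0% = wells with enzyme and -100% = buffer wells without enzyme; nearly all actives have a fitted effect of over 50% in size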
# Target sequence (B2RXH2 1-337 limits assumed): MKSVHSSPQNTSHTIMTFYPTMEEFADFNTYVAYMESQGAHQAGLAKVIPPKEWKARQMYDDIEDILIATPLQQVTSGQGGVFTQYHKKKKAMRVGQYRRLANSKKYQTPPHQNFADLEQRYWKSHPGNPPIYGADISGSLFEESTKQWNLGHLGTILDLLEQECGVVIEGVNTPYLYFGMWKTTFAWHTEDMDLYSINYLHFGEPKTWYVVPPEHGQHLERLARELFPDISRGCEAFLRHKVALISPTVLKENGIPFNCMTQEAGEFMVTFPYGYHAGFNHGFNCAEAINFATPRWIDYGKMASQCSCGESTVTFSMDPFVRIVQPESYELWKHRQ
# HTT cytoprotect = cytoprotection in Huntington HTT-Q103 PC12 cell model; Potency, µM (titrated, usually from 56.4 µM), inactives show cytoprotection (ATP increase), usual class: activators; 230,000 compounds, 0.14% hits; AID 1471; PC12 HTT-Q103 induced, cytoprotection, ATP luminescence, 40 h; active = well fitted curve in the direction sought with a large enough effect; inconclusive = small, poorly fitted or top-dose-only effect, or another doubt; inactive = no such curve, though single readings can be large; an effect the other way counts as inactive or inconclusive; note: % of control where 0% means no effect; nearly all actives have a fitted effect of over 45% in size
#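 ATP quantification (ATPlite) reports survival of PC12 cells in which tebufenozide, 100 nM final, switches on Htt exon 1 with 103 glutamines linked to GFP; compounds are titrated.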
# HPGD inh = blocks human HPGD enzyme activity; P15428; purified HPGD, NADH fluorescence kinetic, PGE2 substrate; Potency, µM, for the others: at the highest dose activity change, negative = inhibition, actives largely listed as inhibitors; 150,000 compounds, 4.3% hits; AID 894; note: % is set by controls: 0 for no effect and ±100 for the full control effect
#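 20 nM HPGD preincubated 15 min at room temperature with compound in 50 mM Tris-HCl pH 8, 0.01% Tween 20. Started with 1 mM NAD+ and 30 uM prostaglandin E2; NADH fluorescence (360/450 nm) read 5 times over 30-s intervals, last minus first.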
# HttQ103 aggreg = reduces HttQ103-GFP aggregates in PC12 cells; PC12 HttQ103-GFP aggregates, Acumen cytometry, 40 h; Potency, µM (series often up to 46.1 µM), for the others: top-dose activity change, negative = inhibition, actives largely listed as inhibitors; 220,000 compounds, 1.1% hits; active = well fitted curve in the direction sought with a large enough effect; inconclusive = small, poorly fitted or top-dose-only effect, or another doubt; inactive = no such curve, though single readings can be large; an effect the other way counts as inactive or inconclusive; note: % is set by controls: 0 for no effect and ±100 for the full control effect; nearly all actives have a fitted effect of over 60% in size
#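 PC12 cells stably carrying ecdysone-inducible HTT exon 1 Q103–GFP were induced with tebufenozide (100 nM final) and treated with library compounds in titration. GFP aggregates in lysates were counted by laser scanning cytometry.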
# Lamin A splicing = modulators of lamin A splicing. 200,000 compounds, 0.01% hits. HeLa LMNA splicing GFP/RFP minigene ratio, 48 h. AID 1487. Potency, µM (doses to about 46.1 µM), for the others: at the highest dose ratio change, negative = inhibition, actives largely listed as inhibitors; active = well fitted inhibition curve with a large enough effect in the signal ratio, with a control signal flat, not every such curve was filed as active; inconclusive = small, poorly fitted or top-dose-only effect, or effect the other way, or a change in a side signal; the % refers to the signal ratio; note: % is set by controls: 0 for no effect and ±100 for the full control effect
#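 S3 HeLa stable clones carrying a lamin A-EGFP splicing minigene plus DsRed2 were seeded at 600 cells/well in Opti-MEM with 2% FBS, pin-dosed and incubated 48 h at 37°C. Acumen cytometry (488 nm) gave the GFP/RFP total-intensity ratio.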
# ALDH1A1 block = ALDH1A1 (human) enzyme inhibition; 220,000 compounds, 7.3% hits; Potency, µM (highest dose often 75.3 µM), inactives show top-dose activity, negative = inhibition, most hits filed as inhibitors; P00352; Purified ALDH1A1, NADH fluorescence, propionaldehyde substrate;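 note: plate controls were no enzyme wells and a reference inhibitor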
# Target sequence (P00352 whole entry, looked up): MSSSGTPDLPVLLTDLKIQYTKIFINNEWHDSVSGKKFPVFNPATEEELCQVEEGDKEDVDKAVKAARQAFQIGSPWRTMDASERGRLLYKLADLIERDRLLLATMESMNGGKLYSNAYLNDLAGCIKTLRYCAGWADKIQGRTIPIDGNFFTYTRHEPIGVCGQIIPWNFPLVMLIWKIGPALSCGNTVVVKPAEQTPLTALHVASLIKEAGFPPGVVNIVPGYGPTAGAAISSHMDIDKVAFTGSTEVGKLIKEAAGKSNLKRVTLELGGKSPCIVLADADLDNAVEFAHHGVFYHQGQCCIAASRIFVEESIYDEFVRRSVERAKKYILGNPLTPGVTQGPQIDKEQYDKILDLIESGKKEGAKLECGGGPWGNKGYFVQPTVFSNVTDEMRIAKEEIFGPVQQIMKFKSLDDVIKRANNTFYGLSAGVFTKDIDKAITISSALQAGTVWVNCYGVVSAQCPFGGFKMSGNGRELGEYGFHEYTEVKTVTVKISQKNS
# Active calls of the source: *; ? = inconclusive; nt = not tested or not shown; [ ] = dose if it differs, or a comment. This is a sample that favours compounds with a hit; in the whole collection about 9.2% have one here. Unless noted, calls come from the whole dose curve; as a rule, active = well fitted inhibition curve with a large enough effect (not every such curve was filed as active); inconclusive = small, poorly fitted or top-dose-only effect, or another doubt; inactive = no such curve, though single readings can be large or run the other way. Potency is the fitted concentration of half-maximal effect.
SMILES,KDM4E inh,HTT cytoprotect,HPGD inh,HttQ103 aggreg,Lamin A splicing,ALDH1A1 block
Cn1nccc1C(=O)Nn1cnnc1,1.2%,3.5%,nt,11.7%,-6.1%,11.4%
Nc1nnc(SCCOc2cccc(Br)c2)s1,0.2%,-23.0%,-27.8%,2.1%,-1.9%,?
Cc1onc(-c2ccccc2)c1C(=O)N/N=C/c1cccc(O)c1,-0.2%,nt,28.2µM*,-15.1%,?,-0.2%
COc1ccc(/C=C/C(=O)c2ccc(O)cc2O)cc1,-0.7%,nt,31.6µM*,nt,?,?
c1ccc(Cc2nnc(-c3ccccc3)o2)cc1,-10.5%,-52.9%,7.94µM*,-2.8%,18.8%,-2.3%
CC(C)CCNC(=O)c1ccc2c(SCC(=O)O)c3c(nc2c1)CCCC3,-24.6%,nt,28.2µM*,22.1%,-3.9%,?
Cc1ccccc1NC(=O)Cn1nnc2ccccc21,3.8%,9.1%[10 µM],nt,13.0%,nt,-0.4%
CCN1C(=O)CC(N2CCN(c3ccc(Cl)cc3)CC2)C1=O (stereo unspecified),0.1%,2.2%,-7.3%,16.0%,?,-3.4%
CCn1c(SCC(=O)NC(C)(C)C)nnc1-c1ccccn1,-5.4%,-7.2%,-19.0%,23.8%[9.22 µM],8.9%,11.4%
CCCn1c2ccccc2c2cnn(CC(=O)Nc3cc(C)c(Cl)cc3OC)c(=O)c21,nt,nt,nt,nt,1.2%[46 µM],nt
c1ccc2c(CSCc3cccc4ccccc34)cccc2c1,nt,5.7%[10 µM],-5.6%,nt,nt,6.6%[13.5 µM]
CCOc1cc2c(C#N)c(N3CCCCC3)nc(N)c2c(N)n1,?,-6.2%,?,-32.4%,-8.6%,?
Cn1c(=O)c2c(ncn2CC2OCCO2)n(C)c1=O,nt,?,-10.2%,6.7%,nt,2.7%
CCOc1ccccc1NC(=O)C1=C(C)NC(=S)NC1c1cccs1 (stereo unspecified),-2.3%,nt,-13.5%,-4.6%,?,0.631µM*
Cc1nc(-c2ccc(C(F)(F)F)cc2)sc1C(=O)NN,15.1%,-14.2%[10 µM],nt,5.3%[9.22 µM],nt,1.12µM*
O=C(COc1cccc(NC(=O)c2cccc([N+](=O)[O-])c2)c1)c1ccc(Br)cc1,6.9%,-24.3%,?,?,0.8%,8.5%
C[C@@H]1C[C@](C)(C(=O)c2ccc3ccccc3c2)C=C1c1ccc2ccccc2c1,1.9%,?,-2.7%,nt,nt,2.9%
COc1ccc(-c2coc3ccc(O[C@@H]4O[C@@H](COC(C)=O)[C@@H](OC(C)=O)[C@@H](OC(C)=O)[C@H]4OC(C)=O)c(OC(C)=O)c3c2=O)cc1,nt,-20.4%,nt,nt,nt,nt
N#[N+]c1ccc(Nc2ccccc2)cc1,nt,10.5%[10 µM],0.2%,nt,nt,-1.4%[13.5 µM]
CC(C)C(=O)Nc1ccc(C(=O)N2CCN(C(=O)c3ccco3)CC2)cc1,2.9%,-23.6%,-8.9%,-0.4%,9.6%,-19.6%
CC(C)(C)C1CCC(=NNC(=O)c2ccccc2-n2cccc2)CC1 (stereo unspecified),-1.3%,17.0%[10 µM],-14.2%,1.1%,-17.6%,5.01µM*
CC(=N/O)/C(C)=N\NC(=O)c1ccccn1,3.2%,-92.0%,nt,3.5%,-7.2%[9.22 µM],11.7%
CCCCC(=O)NC(NC(=S)N1CCOCC1)C(Cl)(Cl)Cl (stereo unspecified),0.0%,-5.9%,-14.3%,19.0%,2.1%,11.2µM*
c1ccc(CNc2ncnc3c2oc2ccccc23)nc1,-11.2%,-10.0%,-16.4%,-19.7%,10.6%,1.7%
CC1(C)[C@@H]2CC[C@]1(C)[C@@H](OC(=O)/C=C\c1ccccc1)C2,nt,-17.5%[10 µM],-9.8%,nt,nt,-1.3%[13.5 µM]
SMILES,KDM4E inh,HTT cytoprotect,HPGD inh,HttQ103 aggreg,Lamin A splicing,ALDH1A1 block
CCOc1nc(-c2ccccc2O)nc2ccccc12,0.1%,-2.3%[10 µM],12.6µM*,-14.7%,-5.3%,1.6%
CCC1(C)Cc2nc3sc(C(=O)O)c(N)c3cc2CO1 (stereo unspecified),?,7.0%[10 µM],-18.5%,-13.1%,-5.2%,22.4µM*
O=C(NC1CCCC1)C1CCN(c2nccs2)CC1,0.7%,10.9%[10 µM],14.1µM*,4.2%,-12.4%,1.2%
N#CC1=C(N)N(c2ccccc2C#N)C2=C(C(=O)CCC2)C1c1ccsc1 (stereo unspecified),-2.8%,-2.6%,-28.9%,0.3%,3.6%,25.1µM*
Cc1ccc2nc(C)c(C(=O)N/N=C/c3ccccc3[N+](=O)[O-])cc2c1,5.2%,nt,-12.2%,23.5%,7.3%,-8.8%
CCOc1ccc(C(=O)Nc2nc3ccccc3[nH]2)cc1OCC,-2.6%,-5.5%[10 µM],nt,12.6µM*,-4.6%[46 µM],-3.2%
N[C@@H](C(=O)O)[C@@H]1C[C@H]1C(=O)O,nt,2.7%[1.9 µM],nt,nt,nt,nt
CCN1CCCc2cc(CN(CCN3CCOCC3)C(=O)Nc3ccc(C)c(C)c3)ccc21,?,-19.6%,-8.4%,-4.4%[9.22 µM],0.4%,28.2µM*
CCN(CC)CCCCC1CCN(CC(=O)N2c3ccccc3C(=O)Nc3cccnc32)CC1,17.9%,17.3%,-14.2%,nt,nt,2.2%
Cc1c(Cl)ccc2c1NC(=O)C21NC(CCC(N)=O)[C@H]2C(=O)N(c3ccc(Cl)cc3)C(=O)[C@H]21 (stereo partly specified),0.4%,-5.4%[0.074 µM],-25.1%,7.4%,-0.7%,8.91µM*
O=c1c2c(-c3cccs3)csc2[nH]c(=S)n1-c1ccccc1,-1.4%,-21.2%,28.2µM*,-5.4%,-6.2%,22.4µM*
COc1ccc([C@@H]2[C@H]3C(=O)N(c4cccc(C(F)(F)F)c4)C(=O)[C@H]3ON2C)cc1,0.8%,5.1%[10 µM],-18.3%,-13.2%,-12.8%,14.1µM*
O=C(Nc1ccc(Nc2ccccc2)cc1)C(Cl)(Cl)Cl,1.1%,nt,31.6µM*,?,?,?
Cc1nn(-c2ccccc2)c(C)c1/C=N/n1c(-c2ccc(Cl)cc2)n[nH]c1=S,-3.9%,-1.7%[10 µM],?,25.7%,-20.3%,?
CCCN(CCC)C(=O)C[n+]1cccc(/C=N/O)c1,6.0%,8.9%[10 µM],0.6%,6.3%,-7.3%,15.1%
O=C(CNC(=S)N(Cc1ccccc1F)C1CCCCC1)NC1CC1,5.8%,-8.1%[10 µM],-6.4%,18.7%,4.3%,12.6µM*
CC(=O)N[C@@H](c1ccccc1)[C@]1(C)C[C@H]1[C@@H](C)C(=O)Nc1ccc2ccccc2c1,2.9%,-204.2%,-4.2%,nt,nt,-4.6%
Cc1cccc(NC(=O)CSc2nnc(-c3ccco3)c(-c3ccco3)n2)c1,-19.1%,-5.7%[10 µM],nt,-14.7%[9.22 µM],23.6%[46 µM],7.94µM*
CCCSc1nc(C)c(-c2csc(C(C#N)=C3CCCC3)n2)cc1C#N,?,15.4%,-29.1%,?,?,22.4µM*
CC1(C)Cc2nc3nc(SCC(=O)NCc4ccccc4)n(-c4ccccc4)c(=O)c3cc2CO1,-3.2%,0.6%,-7.4%,18.1%,1.7%,3.55µM*
O=C1C2C3C=CC(C4CC34)C2C(=O)N1/N=C/c1ccc(-c2ccc(F)cc2[N+](=O)[O-])o1 (stereo unspecified),-4.8%,-18.6%,20µM*,?,-21.7%,?
N#CCCn1c(=O)c(-c2cc(F)cc(F)c2)nc2cnc(N3CCOCC3)nc21,nt,-2.8%,nt,nt,21.0%,?
Cc1ccc(-n2nc(C)c(Sc3ccccc3[N+](=O)[O-])c2N)cc1,-5.8%,nt,?,-19.2%,?,10µM*
